DAX1 inh-1 – inhibitors of DAX1 repression of SF-1 activated StAR promoter; 370,000 tested, 1.1% active; inhibition, % at 6.8 µM; HEK293T StAR-luciferase reporter, SF-1/DAX-1 repression relief;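 active means inhibition above the mean over all tested compounds plus 3 SD, cut at about 3.6% in these data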;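 further: 0% = DAX-1 cells with DMSO and 100% = cells lacking DAX-1 with DMSO; higher inhibition means more luminescence from relief of DAX-1 repression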
hcDAF12 agonist – activators of H. contortus DAF-12 nuclear receptor. HEK293 hcDAF-12 lit1-tk-luc reporter, luminescence; 0% DMSO, 100% Δ7-dafachronic acid. activation, % at 6.8 µM. 370,000 tested, 1.4% active. AID 652067;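 active means activation above the mean of all tested compounds plus 3 SD, cut at about 5.5% in these data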;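 further: 100% = response to 3 µM Δ7-dafachronic acid high control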
SMARCA2 activ – increases SMARCA2 function in MMTV reporter cells; MG213 cells, MMTV-luciferase reporter, dexamethasone, overnight; activation, % at 9.1 µM; 370,000 tested, 1% active; in the data active means activation above about 7.8%;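 further: 0% = vehicle wells and 100% = reference activator wells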
DAX1 inh-2 – inhibits human nuclear receptor DAX1; inhibition, % at 6.75 µM; HEK293 Gal4-DAX1 luciferase reporter, luminescence; AID 504766; 340,000 tested, 0.99% active; P51843;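 active means inhibition above the mean over all tested compounds plus 3 SD, cut at about 4.2% in these data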;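 further: 0% = DAX1-transfected cells with DMSO and 100% = empty-vector control cells with DMSO; inhibition shows as a rise in luminescence from relieved DAX1 repression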
ssDAF-12 act – activators of S. stercoralis DAF-12 nuclear receptor; HEK293 ssDAF-12/GRIP1 lit1-tk-luc reporter, luminescence; % of 3 µM dafachronic acid response; activation, % at 6.8 µM; 370,000 tested, 1% active;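 active means activation above the mean over all tested compounds plus 3 SD, cut at about 0.9% in these data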;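 further: 0% = DMSO-only wells and 100% = 3 µM delta7-dafachronic acid wells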
hgDAF12 agonist – agonists of H. glycines DAF-12 nuclear receptor; HEK293 GAL4-hgDAF12 UAS-luciferase reporter, agonist luminescence; normalized to butyrate control; activation, % at 6.8 µM; 370,000 tested, 1.8% active; AID 687014;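 active means activation above a cutoff set at the mean of all screened compounds plus 3 SD, cut at about 10% in these data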;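 further: 0% = DMSO wells and 100% = sodium butyrate wells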
DAX1 conf – confirmation of human DAX1 (NR0B1) inhibitors; HEK293T StAR-promoter luciferase reporter, SF-1/DAX-1 repression; 2,400 tested, 87% active; shares compounds with DAX1 inh-1; inhibition, % at 6.8 µM;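 active means inhibition above the average of every tested compound plus 3 SD, cut at about 3.8% in these data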;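 further: 0% = DAX-1 cells with DMSO and 100% = no DAX-1 control cells with DMSO; active compounds raise luminescence by relieving repression of the StAR reporter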
SF1 mutant ctr – counter-screen for DAX1 inhibitors: nonselective inhibitors with SF-1 AF2 mutant | shares compounds with DAX1 inh-1 | HEK293 StAR-luciferase, luminescence | inhibition, % at 6.8 µM | 2,400 tested, 78% active | AID 652136;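 active means inhibition above the mean of all tested compounds plus 3 SD, cut at about 3% in these data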;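 further: 0% = DAX-1 transfected cells with DMSO and 100% = cells without DAX-1 with DMSO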
LXR ag – counter-screen for hcDAF-12 agonists: agonists of human LXR-beta. shares compounds with hcDAF12 agonist. HEK293 Gal4-LXR tk-luc reporter, luminescence, 24 h; normalized: DMSO 0%, positive control 100%. activation, % at 6.8 µM. 3,400 tested, under 10 active. AID 743027;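 active means mean percent activation of the reporter above a cutoff set as the average over tested compounds plus their standard deviation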
Target sequence (P55055 whole entry, looked up, the tested form may be a part): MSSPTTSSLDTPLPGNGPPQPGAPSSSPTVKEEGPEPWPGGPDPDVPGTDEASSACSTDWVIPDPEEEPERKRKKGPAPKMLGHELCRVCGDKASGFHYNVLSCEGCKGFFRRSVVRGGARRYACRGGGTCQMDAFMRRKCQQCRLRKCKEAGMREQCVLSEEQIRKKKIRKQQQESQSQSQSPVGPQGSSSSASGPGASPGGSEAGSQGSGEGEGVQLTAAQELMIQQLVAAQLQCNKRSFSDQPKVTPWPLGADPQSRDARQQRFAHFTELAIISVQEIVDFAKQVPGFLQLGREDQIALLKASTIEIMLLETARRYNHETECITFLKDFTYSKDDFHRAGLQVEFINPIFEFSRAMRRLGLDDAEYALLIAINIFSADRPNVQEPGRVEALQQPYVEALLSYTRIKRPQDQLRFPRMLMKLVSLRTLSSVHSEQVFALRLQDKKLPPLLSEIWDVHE
hcDAF12 conf – hcDAF-12 agonism, confirmation assay | shares compounds with hcDAF12 agonist | HEK293 hcDAF-12 lit1-tk-luc reporter, luminescence; % of Δ7-dafachronic acid response | activation, % at 6.8 µM | 3,400 tested, 61% active | AID 743032;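 active means mean activation across triplicate tests above the threshold derived from the earlier primary screen, cut at about 5.5% in these data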;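 further: 0% = DMSO only wells and 100% = 3 µM Δ7-dafachronic acid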
* = called active by the depositor; nt = not tested or not shown. Sampled rows, rich in hits. Any-hit rate of the full collection: about 4.8%.

SMILES	DAX1 inh-1	hcDAF12 agonist	SMARCA2 activ	DAX1 inh-2	ssDAF-12 act	hgDAF12 agonist	DAX1 conf	SF1 mutant ctr	LXR ag	hcDAF12 conf
CC1CCC(NC(=O)C(=O)Nc2ccc3c(c2)OCO3)CC1 (configuration not stated)	7.8*	7.0*	5	2	0	5	8.9*	8.8*	1	5.7*
C[C@H]1[C@@H](OC(=O)NCc2ccc(C(F)(F)F)cc2)CC[C@@]23CCCN2C(=O)CCC[C@@H]13	nt	-1	nt	nt	-2	-4	nt	nt	nt	nt
Oc1ccccc1/C=C/c1noc(-c2ccccc2O)n1	6.1*	15*	3	7.5*	3.9*	18*	13*	9.3*	1	12*
O=C(O)c1ccc(N=NNc2cccc([N+](=O)[O-])c2)cc1	5.1*	6.7*	7	2	0	8	14*	8.0*	1	4
O=S(=O)(/N=C(/Nc1nc2ccccc2s1)c1ccccc1)c1ccccc1	14*	8.9*	3	0	1.5*	12*	5.0*	4.2*	1	3
CCOC(=O)C1CCN(c2ncnc3c2cnn3-c2ccc(OC)cc2)CC1	0	-2	0	0	-2	-5	nt	nt	nt	nt
COP(=O)(OC)C(NC(=O)OCc1ccccc1)C(C)C (configuration not stated)	0	-1	0	nt	0	0	nt	nt	nt	nt
CCNC(=O)N1CCN(c2ccc(N3CCN(C(=O)NCC)[C@@H](C)C3)c(C)c2)[C@@H](C)C1	0	-2	-3	nt	-1	0	nt	nt	nt	nt
C/C(=N\NC(=O)c1ccccc1)C1C2C=CC(C2)C1(C)C (configuration not stated)	6.0*	8.3*	5	5.3*	1.9*	9	2	0	0	4
Cc1ccn2cc(-c3ccc(O)c(O)c3)nc2c1	3	7.0*	0	-2	1	9	nt	nt	1	7.5*
Cc1ccnc(NC(=O)Cc2ccc([N+](=O)[O-])cc2)c1	0	3	-3	-1	-1	5	nt	nt	nt	nt
O=C(N/N=C/c1sc(=O)[nH]c1-[n+]1ccc2ccccc2c1)c1ccccc1[O-]	4.9*	8.4*	0	1	1	5	0	1	0	2
COc1cccc(-c2nc(-c3cccs3)no2)c1	5.3*	15*	7	3	4.0*	26*	17*	11*	2	16*
Cc1ccc2nc(NC(=O)CSCC(=O)Nc3cc(C)on3)sc2c1	2	1	5	0	-1	4	nt	nt	nt	nt
CC(=O)OC12CCCN(C1)/C(=C/c1cccc(Cl)c1)C2 (configuration not stated)	0	-1	0	nt	-1	1	nt	nt	nt	nt
OCC[C@@H]1C[C@H](O)[C@@H](O)[C@@]2(OCCc3cc(C(F)(F)F)ccc32)O1	1	0	-4	nt	-1	-2	nt	nt	nt	nt
Cc1ccc(C(=O)N2CCC(Oc3cccnc3)CC2)c(C)c1	0	0	2	nt	-2	-4	nt	nt	nt	nt
CC(C)S(=O)(=O)N[C@@H]1c2cc3c(cc2[C@H](c2ccccc2)[C@H]1C)OCO3	-2	2	-1	nt	-1	3	nt	nt	nt	nt
COc1ccc(C2CC(=O)C(c3ccc(Cl)c(Cl)c3)=CN2Cc2ccccc2)cc1 (configuration not stated)	-1	-3	-6	nt	-1	4	nt	nt	nt	nt
N#C/C(=C\c1ccco1)c1nc2ccccc2s1	5.1*	15*	6	4	2.5*	17*	14*	9.1*	2	11*
COc1cc(NC(=O)C2CCCN(S(=O)(=O)c3ccc(C)c(C)c3)C2)cc(OC)c1 (configuration not stated)	0	-4	-1	nt	-2	4	nt	nt	nt	nt
Cc1ccc(-c2noc(-c3ccccc3Br)n2)cc1	5.5*	16*	5	4.2*	2.9*	14*	16*	7.8*	2	21*
CC(C)(C)OC(=O)N1CCC2CCN(CCc3ccccc3)CC21 (configuration not stated)	-1	0	-5	nt	-2	1	nt	nt	nt	nt
N#CCSc1ccc2nc(-c3ccccc3)cn2n1	7.1*	7.5*	5	2	1.0*	7	5.8*	4.7*	1	8.1*
O=C(OCc1nc2ccccc2s1)c1ccco1	4.9*	9.1*	1	1	1	11*	7.4*	4.7*	1	8.6*
SMILES	DAX1 inh-1	hcDAF12 agonist	SMARCA2 activ	DAX1 inh-2	ssDAF-12 act	hgDAF12 agonist	DAX1 conf	SF1 mutant ctr	LXR ag	hcDAF12 conf
C=CCO[C@H]1CN(C(=O)OC)[C@@H](c2ccccc2Br)C[C@H]1OCC=C	0	-1	6	nt	-1	1	nt	nt	nt	nt
COc1ccc(C2NC(=S)NC3=C2CCCC3=C2SCCS2)cc1 (configuration not stated)	88*	7.9*	-5	5.0*	0	50*	13*	2	0	2
Cc1cc(-c2nc3ccccc3s2)ccc1N	6.7*	15*	0	-3	3.1*	12*	10*	3.1*	2	21*
C#CCNC(=O)C[C@H]1C(=O)N(CCc2ccc(Cl)cc2)C2=CCCC[C@@]21C(=O)OCC	-2	-5	-3	nt	-2	-2	nt	nt	nt	nt
COc1ccccc1-c1nc(-c2ccc(Br)o2)no1	7.9*	26*	4	2	4.5*	20*	17*	8.2*	2	21*
C[C@H]1CN([C@@H](C)CO)C(=O)c2cc(NC(=O)Cc3ccccc3)ccc2O[C@H]1CN(C)Cc1ccccc1	1	-1	1	2	-1	-1	nt	nt	nt	nt
CN(Cc1ccc(F)cc1)C(=O)c1cccc2c1C(=O)N(Cc1cccnc1)C2	1	0	-5	nt	-1	0	nt	nt	nt	nt
CCCC[C@H](C(=O)N(CC)c1ccccc1)[C@@H](O)c1ccc(Cl)cc1	-1	-2	-3	nt	0	2	nt	nt	nt	nt
c1ccc(-c2noc(-c3cccc4ccccc34)n2)nc1	5.5*	18*	7	-1	3.0*	13*	12*	4.6*	2	20*
CCC(=O)Nc1ccc(F)c(Cl)c1	-1	-2	-1	0	-1	0	nt	nt	nt	nt
Cc1ccc(C(=O)Nc2ccc3c(c2)nc2n3CCSC2)cc1	4.6*	7.0*	4	0	0	10	13*	7.5*	1	4
COCCn1c(C)cc(C(=O)COC(=O)c2cccnc2SC)c1C	5.8*	7.7*	2	2	0	9	16*	5.6*	2	9.4*

Screening data: PubChem, The Scripps Research Institute Molecular Screening Center
